In article PMC5540273 (PLoS ONE, 2017):

Assays:
Details in all cases: concentration: 1 μM, replicates: in singlicate; n = 1
MRCKA = tested on: MRCKA
MRCKB = tested on: T1, MRCKB
T1 construct: gene CDC42BPB

MST1R = tested on: MST1R
MST1 = tested on: T2, MST1
T2 construct: gene STK4

MST2 = tested on: T3, MST2
T3 construct: gene STK3

MST3 = tested on: T4, MST3
T4 construct: gene STK24

MST4 = tested on: MST4
MTOR = tested on: MTOR
MUSK = tested on: MUSK
MYLK2 = tested on: MYLK2
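Note: KINOMEscan kinase panel screen.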

O=C(Nc1ccccc1F)NC1CCN(c2ccnc(Nc3ccc(F)cc3)n2)C1 (stereo not shown) [GSK1379722]
%Inh (MRCKA): 15% | %Inh (MRCKB): 0% | %Inh (MST1R): 38% | %Inh (MST1): 0% | %Inh (MST2): 0% | %Inh (MST3): 0% | %Inh (MST4): 0% | %Inh (MTOR): 17% | %Inh (MUSK): 2% | %Inh (MYLK2): 12%

Cc1ccc(C)c(NC(=O)NCCNc2ccnc(Nc3ccc(F)cc3)n2)c1 [GSK1379878]
%Inh (MRCKA): 12% | %Inh (MRCKB): 0% | %Inh (MST1R): 7% | %Inh (MST1): 0% | %Inh (MST2): 0% | %Inh (MST3): 0% | %Inh (MST4): 0% | %Inh (MTOR): 2% | %Inh (MUSK): 0% | %Inh (MYLK2): 0%

COc1cc2c(Nc3cccc(NC(=O)c4ccccc4)c3)ncnc2cc1OCCCN1CCOCC1 [GSK223810]
%Inh (MRCKA): 15% | %Inh (MRCKB): 4% | %Inh (MST1R): 0% | %Inh (MST1): 4% | %Inh (MST2): 0% | %Inh (MST3): 10% | %Inh (MST4): 0% | %Inh (MTOR): 6% | %Inh (MUSK): 1% | %Inh (MYLK2): 0%

Cl.c1ccc(Cn2ncc3cc(Nc4ncnc5ccccc45)ccc32)cc1 [GW273749]
%Inh (MRCKA): 10% | %Inh (MRCKB): 0% | %Inh (MST1R): 27% | %Inh (MST1): 0% | %Inh (MST2): 8% | %Inh (MST3): 0% | %Inh (MST4): 0% | %Inh (MTOR): 8% | %Inh (MUSK): 0% | %Inh (MYLK2): 2%

Nc1n[nH]c2nnc(-c3ccccc3)cc12 [SB-517389]
%Inh (MRCKA): 16% | %Inh (MRCKB): 0% | %Inh (MST1R): 27% | %Inh (MST1): 0% | %Inh (MST2): 5% | %Inh (MST3): 0% | %Inh (MST4): 0% | %Inh (MTOR): 14% | %Inh (MUSK): 8% | %Inh (MYLK2): 13%

CNc1nccc(-c2c(-c3ccc(F)cc3)ncn2C2CCN(C)CC2)n1 [SB-222903]
%Inh (MRCKA): 0% | %Inh (MRCKB): 5% | %Inh (MST1R): 0% | %Inh (MST1): 0% | %Inh (MST2): 0% | %Inh (MST3): 0% | %Inh (MST4): 0% | %Inh (MTOR): 18% | %Inh (MUSK): 0% | %Inh (MYLK2): 0%

OCCOCCn1ccc2ncnc(Nc3ccc(Oc4cccc(Cl)c4)c(Cl)c3)c21
%Inh (MRCKA): 0% | %Inh (MRCKB): 0% | %Inh (MST1R): 0% | %Inh (MST1): 0% | %Inh (MST2): 0% | %Inh (MST3): 0% | %Inh (MST4): 0% | %Inh (MTOR): 46% | %Inh (MUSK): 0% | %Inh (MYLK2): 0%

COc1ccc(Nc2nccc(N3CCC(NC(=O)c4cccc(NC(C)=O)c4)C3)n2)cc1 (stereo not shown) [GSK1379732]
%Inh (MRCKA): 0% | %Inh (MRCKB): 0% | %Inh (MST1R): 34% | %Inh (MST1): 0% | %Inh (MST2): 10% | %Inh (MST3): 13% | %Inh (MST4): 0% | %Inh (MTOR): 8% | %Inh (MUSK): 0% | %Inh (MYLK2): 8%

C[C@@H]1CCN(C(=O)CO)C[C@@H]1N(C)c1ncnc2[nH]ccc12
%Inh (MRCKA): 0% | %Inh (MRCKB): 100% | %Inh (MST1R): 21% | %Inh (MST1): 12% | %Inh (MST2): 0% | %Inh (MST3): 11% | %Inh (MST4): 0% | %Inh (MTOR): 55% | %Inh (MUSK): 0% | %Inh (MYLK2): 2%

CCc1nc(-c2cccc(N(C)S(=O)(=O)c3ccccc3)c2)c(-c2ccnc(Nc3ccc(N4CCN(C(C)=O)CC4)nc3)n2)s1 [GSK1645895]
%Inh (MRCKA): 0% | %Inh (MRCKB): 0% | %Inh (MST1R): 40% | %Inh (MST1): 3% | %Inh (MST2): 16% | %Inh (MST3): 15% | %Inh (MST4): 0% | %Inh (MTOR): 2% | %Inh (MUSK): 1% | %Inh (MYLK2): 0%

Cl.O=S(=O)(c1cccc(F)c1)c1ccc(Nc2ncnc3cc(Br)sc23)cc1Cl [GSK306886]
%Inh (MRCKA): 18% | %Inh (MRCKB): 9% | %Inh (MST1R): 20% | %Inh (MST1): 0% | %Inh (MST2): 9% | %Inh (MST3): 2% | %Inh (MST4): 0% | %Inh (MTOR): 12% | %Inh (MUSK): 8% | %Inh (MYLK2): 3%

Fc1cccc(COc2ccc(Nc3ncnc4sc(-c5ccc[nH]5)cc34)cc2Cl)c1 [GW707818]
%Inh (MRCKA): 23% | %Inh (MRCKB): 6% | %Inh (MST1R): 33% | %Inh (MST1): 0% | %Inh (MST2): 18% | %Inh (MST3): 8% | %Inh (MST4): 0% | %Inh (MTOR): 13% | %Inh (MUSK): 0% | %Inh (MYLK2): 14%

Clc1cc(Nc2ncnc3cc[nH]c23)ccc1OCc1ccccn1
%Inh (MRCKA): 0% | %Inh (MRCKB): 8% | %Inh (MST1R): 37% | %Inh (MST1): 12% | %Inh (MST2): 48% | %Inh (MST3): 28% | %Inh (MST4): 0% | %Inh (MTOR): 0% | %Inh (MUSK): 13% | %Inh (MYLK2): 11%

CC(C)(C)OC(=O)NC1CCCN(c2cc(-c3ccc4c(N)n[nH]c4c3)nc(N)n2)C1 (stereo not shown) [GSK2286096]
%Inh (MRCKA): 9% | %Inh (MRCKB): 0% | %Inh (MST1R): 31% | %Inh (MST1): 0% | %Inh (MST2): 0% | %Inh (MST3): 6% | %Inh (MST4): 0% | %Inh (MTOR): 8% | %Inh (MUSK): 0% | %Inh (MYLK2): 24%

Cc1cccc(-c2nc(Nc3ccc4[nH]nnc4c3)c3ccccc3n2)n1 [GW867587]
%Inh (MRCKA): 0% | %Inh (MRCKB): 2% | %Inh (MST1R): 0% | %Inh (MST1): 0% | %Inh (MST2): 0% | %Inh (MST3): 0% | %Inh (MST4): 0% | %Inh (MTOR): 5% | %Inh (MUSK): 2% | %Inh (MYLK2): 0%

O=C(CCO)NCCn1ccc2ncnc(Nc3ccc(Oc4cccc(C(F)(F)F)c4)c(Cl)c3)c21
%Inh (MRCKA): 0% | %Inh (MRCKB): 2% | %Inh (MST1R): 0% | %Inh (MST1): 0% | %Inh (MST2): 0% | %Inh (MST3): 0% | %Inh (MST4): 0% | %Inh (MTOR): 31% | %Inh (MUSK): 0% | %Inh (MYLK2): 0%
